Source: PubChem BioAssay (NCI)
Compounds without any hit were thinned out: in the full panel of roughly 79,000, 15% have a hit. A number with no mark means an inactive call. The source made the active and inactive calls. Cut-off read from the data, not from the text of the source: active = growth inhibition above about 70%; inactive = the rest.

How the values were obtained:
[1] = NCI Yeast Anticancer Drug Screen. Data for the rad50 strain (AID 155);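 note: 0% = growth of vehicle-only cultures of the same strain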; settings: S. cerevisiae rad50 strain growth inhibition, hits give high values
In short: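 DNA repair mutant yeast, compound exposure, growth read-out; inhibition is taken relative to vehicle.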

[2] = NCI Yeast Anticancer Drug Screen. Data for the mec2-1 strain (AID 157); settings: S. cerevisiae mec2-1 strain, hits give high values
In short: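 Compounds were applied to mec2-1 yeast cells. Their growth was then compared with that of vehicle-treated cultures to give growth inhibition.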

[3] = NCI Yeast Anticancer Drug Screen. Data for the sgs1 mgt1 strain (AID 161);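 note: 0% = growth of cultures given vehicle only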; settings: S. cerevisiae sgs1 mgt1 strain, hits give high values
In short: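 Growth of a repair-deficient yeast mutant was monitored after compound treatment and expressed as inhibition relative to vehicle-treated cultures.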

[4] = NCI Yeast Anticancer Drug Screen. Data for the cln2 rad14 strain (AID 165);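 note: 0% = growth equal to vehicle treated cultures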; settings: S. cerevisiae cln2 rad14 strain, hits give high values
In short: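 Strain: cln2 rad14 yeast, altered in cell cycle control and DNA damage repair. Read-out: growth inhibition vs vehicle.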

[5] = NCI Yeast Anticancer Drug Screen. Data for the bub3 strain (AID 167); settings: S. cerevisiae bub3 mutant strain, hits give high values
In short: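 In this screen, a yeast mutant lacking normal mitotic checkpoint function is challenged with compound. Relative growth versus vehicle gives the inhibition value.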

[6] = NCI Yeast Anticancer Drug Screen. Data for the mlh1 rad18 strain (AID 175); settings: S. cerevisiae mlh1 rad18 strain growth inhibition, hits give high values
In short: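 A repair-deficient yeast strain is exposed to test compound, and growth is scored relative to vehicle-treated controls.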

[7] = at 5.0 µM (retest, dose inferred, filed as 0.5)
[8] = at 50.0 µM (retest, dose inferred, filed as 5.0)

Compound	growth inhibition [1, 7]	growth inhibition [1, 8]	growth inhibition ([1]; at 50.0 µM)	growth inhibition [2, 7]	growth inhibition [2, 8]	growth inhibition ([2]; at 50.0 µM)	growth inhibition [3, 7]	growth inhibition [3, 8]	growth inhibition ([3]; at 50.0 µM)	growth inhibition [4, 7]	growth inhibition [4, 8]	growth inhibition ([4]; at 50.0 µM)	growth inhibition [5, 7]	growth inhibition [5, 8]	growth inhibition ([5]; at 50.0 µM)	growth inhibition [6, 7]	growth inhibition [6, 8]	growth inhibition ([6]; at 50.0 µM)
OCC1OC(NC(=S)NCSCCC(F)(F)C(F)(F)C(F)(F)C(F)(F)C(F)(F)C(F)(F)F)C(O)C(O)C1O (stereo unspecified)	17%	-21%	80.8% (active)	7%	19%	93.5% (active)	36%	36%	93.6% (active)	22%	37%	66.4%	7%	-8%	95.1% (active)	22%	-3%	92.3% (active)
O=C(Cc1nc2ccc([N+](=O)[O-])cc2[nH]c1=O)C(=O)Nc1cc(Cl)c(Cl)cc1Cl	-16%	-2%	8.05%	-16%	-7%	-5.45%	-7%	-15%	-6.05%	-25%	-6%	6.65%	-16%	2%	23.9%	-4%	-13%	26.1%
Cc1ccc2c(c1)SSc1ccc(C)cc1SS2	78% (active)	92% (active)	81% (active)	42%	94% (active)	27.9%	35%	94% (active)	75.7% (active)	84% (active)	91% (active)	55.5%	79% (active)	93% (active)	73.2% (active)	66%	93% (active)	64.8%
C[Si](C)(C)CC(c1ccccc1)C(O)c1ccccc1 (stereo unspecified)	-7%	96% (active)	98.5% (active)	-4%	98% (active)	97.8% (active)	-3%	98% (active)	98% (active)	0%	97% (active)	93.9% (active)	0%	98% (active)	98.7% (active)	1%	98% (active)	98.8% (active)
CNC(=O)OCCC(OC(=O)NC)C1CCC2C3CC=C4CC(OC(=O)NC)CCC4(C)C3CCC12C (stereo unspecified)	85% (active)	94% (active)	6.5%	52%	94% (active)	-1.8%	77% (active)	96% (active)	2.6%	72% (active)	89% (active)	-6.45%	73% (active)	94% (active)	-1.8%	88% (active)	91% (active)	34.5%
Cc1cc(C)c(S(=O)(=O)c2c(C)cc(C)cc2C)c(C)c1	-3%	-7%	39%	-4%	-9%	12.5%	-4%	-4%	6.2%	-5%	-22%	41.7%	-3%	-6%	0.65%	-6%	-12%	1.15%
CC(C)(C)OC(=O)N(CCCCNC(=O)OCc1ccccc1)CCCNC(=O)OCc1ccccc1	9%	9%	23.1%	7%	-4%	14.8%	-19%	-3%	-1.15%	0%	18%	-0.85%	2%	-1%	-13.4%	9%	9%	-57.7%
NC(=O)NC(=O)N/N=C/c1ccc([N+](=O)[O-])o1	2%	25%	74.8% (active)	1%	20%	22.9%	5%	27%	68.2%	-1%	12%	38%	-5%	17%	27.2%	4%	40%	61.5%
COc1ccc(C(=O)CCc2c[nH]c3ccccc23)c(O)c1	2%	43%	-1.85%	-9%	22%	13.8%	11%	46%	36%	22%	72% (active)	14.2%	12%	79% (active)	23.5%	-9%	79% (active)	-13.3%
CO[C@H]1CC[C@@]2(C)C(=CC[C@H]3[C@@H]4C[C@H](OC(C)=O)C[C@@]4(C)CC[C@@H]32)C1	4%	43%	26.4%	2%	26%	17.8%	1%	24%	38.3%	2%	28%	86.7% (active)	1%	19%	13.3%	0%	23%	34.9%
NNC(=O)c1ccc(N)cc1O	-1%	-5%	-13.6%	-3%	-1%	-13.8%	-2%	-3%	-29.2%	-2%	-11%	75.1% (active)	-1%	-1%	-3.65%	0%	-4%	1.8%
CCOC(=O)c1ccc2c3c([nH]c2c1C)-c1ccccc1CC3	12%	93% (active)	93.5% (active)	-7%	94% (active)	94% (active)	14%	95% (active)	94.7% (active)	-9%	91% (active)	90.7% (active)	1%	94% (active)	94.2% (active)	14%	94% (active)	91.9% (active)
ClC(Cl)(Cl)C(NCCN1CCOCC1)c1ccccc1 (stereo unspecified)	99% (active)	88% (active)	80% (active)	100% (active)	99% (active)	61.7%	100% (active)	98% (active)	84.5% (active)	66%	55%	78.8% (active)	98% (active)	97% (active)	66.3%	99% (active)	98% (active)	78.7% (active)
CCCCCCCCCCCCCCC(O)C(=O)O (stereo unspecified)	-6%	-27%	68.7%	-2%	-31%	88.1% (active)	-7%	-33%	33%	-1%	-42%	11.4%	-1%	-28%	96.4% (active)	-2%	-27%	73.5% (active)
Nc1ccc2nc(N)sc2c1	-5%	8%	20.1%	-6%	2%	-3.75%	0%	-47%	18.5%	0%	2%	42.9%	-2%	90% (active)	-15.2%	-4%	4%	-6.65%
Sc1ccccc1C1N(Cc2ccc(Cl)cc2)CCCN1Cc1ccc(Cl)cc1	98% (active)	42%	79.2% (active)	100% (active)	69%	55.6%	99% (active)	84% (active)	86.8% (active)	99% (active)	39%	64%	99% (active)	63%	81.8% (active)	99% (active)	73% (active)	79.6% (active)
N#CC=Cc1ccc([N+](=O)[O-])s1 (mixture of isomers)	41%	99% (active)	89.8% (active)	39%	98% (active)	90.8% (active)	59%	99% (active)	90.8% (active)	32%	99% (active)	90.8% (active)	70% (active)	99% (active)	88.5% (active)	50%	98% (active)	91.1% (active)
